The text below walks through data of the supplement of paper PMC6555819.

The assay concerns PXR:RXRa (NR concentration 270 nM, RXRa partner concentration 90 nM). The experiment in a line: PBM binding z-score (relative to random genomic background probes); higher = stronger binding; sequences stand for … in GC…GCGATTGACAGCGTAGAATGAAGG
In short, it runs like this: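 Ligand-free nuclear receptor dimers were applied to custom Agilent 4×180K protein-binding microarrays whose double-stranded probes carried direct-repeat seeds, single-nucleotide variants, half-site ablations and random human genomic background sequences in 34-nt variable regions. Incubation lasted 1 h. Binding z-scores were computed against the random background probes from regression-normalized fluorescence.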
On to GCGACTGGGCCATCAGCAGGTTACCATAACTTAA, for which the PBM binding z-score was -0.569.

As for CCGACTGGGGCCGAAAGGTTACCATACCATCCGG, the PBM binding z-score was determined as 1.29.

With GCTCGGAGGACAACGTCAGAGCTTTGTCCGTAGA, the PBM binding z-score was -0.976.

TCATATTGGTAAAGGTGAAAGTCGAACGATATGA showed a PBM binding z-score of 0.712.

For TGAATGAGGTTCAAGATCAGGGAACGTGGCGTCG, the PBM binding z-score was found to be 0.583.

In turn, TAGCCTAGGTCATTCAGGGGCCAGGATAGAAAGC came in with a PBM binding z-score of 2.26.

Sequence AGTCAAAGTTCATCTAGGTAATGTAAGATATGCT returned a PBM binding z-score of 5.28.

On to CGAACTAGGTCACTGACAGGACAGTGAATAGTAA, for which the PBM binding z-score was 1.1.

Sequence GATACAGGGTCAGCTAGAGGCTAGAGTATGGAAA returned a PBM binding z-score of 2.29.

As to TCTAGCAGGCCAGAGGGTAACTCAAGAGGTACGG, the PBM binding z-score is -0.174.

For ATCTCTAGGTAGAGTTCAGTGAAAGATCGATAGA, the PBM binding z-score turned out to be 2.52.

Regarding TGAATGAGGTTAAAGTTCAGGGAACGTGGCGTCG, the PBM binding z-score stood at 5.23.

The sequence TCTATTAGATGATTAGGGCAACCGAAACAGCGGA displayed a PBM binding z-score of 0.4.

For the sequence ATATGTAGGTTAAGGGTCATTCTGGTTGGTTCGC, the PBM binding z-score came to 4.85.

The sequence CGTCCAAGGTCAAAGTTCAGTGAAGAGATGACGG came in with a PBM binding z-score of 6.59.

Sequence GTTCGGAGGACAAGGTCAGAGCTTTGTCCGTAGA came in with a PBM binding z-score of 1.67.

As for TCGAGTAGGGTACCAATGGGGCATTCAGCTTTCT, the PBM binding z-score is -0.333.

Sequence CGAACTAGGTCAAGAACAGTGAATCTCCGCACGC had a PBM binding z-score of 0.968.

TCTTGTAGAGCAAAGGTTAAGAAAGCCGAAGCCT: the PBM binding z-score is 1.49.

Turning to CCGACTGGGCCAAAAAGGTCATTGATGCCGATAA, the PBM binding z-score was found to be 4.5.

AAAATGAGGTTACCAAAGATCAGGGAAACGCTTG had a PBM binding z-score of 1.71.

TCATATAGGTAAACAGGGGAAAGTCCGTAAGTTA: the PBM binding z-score came to 0.921.

As for CCAGAAAGGTGAGAAGGTAACTCAGCCTCGATTA, the PBM binding z-score amounted to 0.319.

The sequence GCTTACGGGTCAAAGGTTATTGCATGAATAGAAT gave a PBM binding z-score of 6.21.

In turn, CAAACTAGGTCAAATGTCAAAGTCGAGCCAACCA registered a PBM binding z-score of 3.16.

Sequence CGAACTAGGTCATCCAGGACAGCGAATACATTGA displayed a PBM binding z-score of 1.78.

The sequence TCATATAGGTAAACAGGTGACAGTCCGTAAGTTA returned a PBM binding z-score of 0.915.

GCAGACAGGTGAAACGCAGGTAACACAGGGTGGC displayed a PBM binding z-score of 0.067.

AGAATGAGCTTATACGTAGATCAGGGAAGAAAGT had a PBM binding z-score of -0.359.

Take TCTGCTAGGTCAGTTGGTAAGCTAACGAGCTGCC: the PBM binding z-score is -0.186.

Take TCTATTAGTTGATGGGCAACCGACGAGTCCGTTT: the PBM binding z-score came out at 0.231.

ACTACTTGGTCAGCTGAGGTCACACACAATTCGG came in with a PBM binding z-score of 5.72.

On to ATCGAAAGGTCGAGCTGAGTATAGAGAAAGGGAA, for which the PBM binding z-score was determined as 2.5.

Sequence TCTGCTAGGTCAGTTGGTCACCTAACGAGCTGCC yielded a PBM binding z-score of 0.216.

With CCGACTGGGGCATAAGGTTAGCATAAGCCAGCCC, the PBM binding z-score was -0.447.

The sequence CGAACTAGGTTAGAACAGGACAGTGAAGGATGAT registered a PBM binding z-score of -0.0109.

Turning to ATACCCAGGTGATCGTGAGGTCGTTGATACTAAC, the PBM binding z-score stood at 2.35.

Turning to TAGCCTAGGGCATGCGGGCCAGTATAGTGTCGGC, the PBM binding z-score is -0.802.

ATATGTAGGTTAGCTGTGGTCATTCAGACTAGGC had a PBM binding z-score of 1.3.

On to TCTAGCAGGCCAGAGAGTCACTCAAGAGGTACGG, for which the PBM binding z-score was -0.468.
